Experimental data: PubChem BioAssay AID720611 (Broad Institute, 2013)
Results with a measured potency or affinity are listed apart. Activity calls are given as the source filed them.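 Rule for the calls: active = viability loss with half-effect dose no higher than twice the top dose, at all three exposure times; inconclusive = exposure times disagree or give unclear fits; inactive = inactive at every exposure time.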

Assay: SNB-19 glioblastoma cell viability over time, late-stage follow-up, mechanism study for HRAS target identification, CellTiter-Glo ATP luminescence, 8-48 h, dry powder (AID 720611)

| SMILES | outcome |
| --- | --- |
| Cc1onc(C(=O)N2CCN(C(c3ccncc3)c3ccncc3)CC2)c1[N+](=O)[O-] | inactive |
| CCC(=O)N(c1ccc(OC)c(Cl)c1)C(C(=O)NCCc1ccccc1)c1cccs1 (configuration not stated) | inactive |
